Data from PubChem BioAssay AID598 (SRMLSC, 2007).
The campaign covered roughly 85,000 compounds. About 5,100 (6%) were called active.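 The calls were made as follows: active = viability at or below 40%; inactive = viability above 40%.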 The entries come from a sample that favours actives as a whole.

Experiment: H69AR cell viability reduction – human, 86K library, primary screen (AID 598);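 also: multidrug resistant small cell line overexpressing MRP-1 efflux transporter; 100% = mean luminescence of untreated control wells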
Conditions: H69AR lung tumor viability, ATP luminescence, 72 h; at 10 µM; active compounds read low

SMILES	viability
C=CCn1c(N)c(C(=O)OCC(C)C)c2nc3ccccc3nc21	93.2% (inactive)
CCn1cc(C(=O)NC2CCCCCC2)c(=O)c2cc(S(=O)(=O)N3CCCCC3)ccc21	30.1% (active)
CCOC(=O)N1CCN(CC(=O)Nc2cc(C)nn2-c2nc3ccccc3s2)CC1	4.45% (active)
CCOC(=O)C1C(=O)NCC1c1ccccc1 (stereo unspecified)	99.9% (inactive)
COc1cccc(N(CC(=O)NCCSc2ccccn2)S(C)(=O)=O)c1	95.5% (inactive)
COc1ccc(CC(=O)Nc2ccc(-c3nnc(-c4ccc(C)cc4)o3)cc2)cc1	2.28% (active)
CCOC(=O)NCc1ccc2c(c1)OCO2	113% (inactive)
CCn1nc(C)c(NC(=O)/C=C/c2ccc(OC)c(COc3ccc(Br)cc3)c2)c1C	28.8% (active)
COc1cc2c(cc1OC)CN(C(=O)c1cc(=O)c3ccccc3o1)CC2	18.1% (active)
CCCCn1c(SCC(=O)N2CCC(C(=O)OCC)CC2)nc2cc(S(N)(=O)=O)ccc21	48.4% (inactive)
CS(=O)(=O)N(CC(=O)N1CCN(c2ccc(F)cc2)CC1)C1CCCCC1	92% (inactive)
Cc1cccn2c(=O)c(/C=C(\C#N)S(=O)(=O)c3ccc(Cl)cc3)c(N3CCC(C(N)=O)CC3)nc12	82.2% (inactive)
Cc1cccc(N2CCN(C(c3ccc(N(C)C)cc3)c3nnnn3C(C)(C)C)CC2)c1C (stereo unspecified)	83.3% (inactive)
COC(=O)c1sc(=S)n(-c2ccc(Cl)cc2)c1C	90% (inactive)
CCN1CCN(Cc2c(O)ccc3c(=O)c(-c4ccc(OC)c(OC)c4)c(C(F)(F)F)oc23)CC1	104% (inactive)
Fc1ccc2nc(N3CCCCC3)sc2c1	90% (inactive)
CCCCC(C(=O)OCC(=O)c1ccc(OC)cc1)N1C(=O)c2ccccc2C1=O (stereo unspecified)	95% (inactive)
CCC(C)NC(=O)CSC1=Nc2ccccc2C2=NC(CCC(=O)NCc3ccco3)C(=O)N12 (stereo unspecified)	90.7% (inactive)
CCSc1nc(-c2ccc(OC)cc2)cc(-c2ccc(OC)cc2)c1C#N	88% (inactive)
CN1C(=O)C(CC(N)=O)N(NC(=O)c2ccc(Cl)cc2)C1=S (stereo unspecified)	98% (inactive)
CC(C)(C)c1nc2ccccc2c(=O)n1N1C(=O)c2ccccc2C1=O	63.5% (inactive)
CCc1ccc(Nc2ncc3c(n2)CC(c2ccco2)CC3=O)cc1 (stereo unspecified)	26.3% (active)
Cc1ccoc1C(=O)Nc1cccc(Oc2ccccc2)c1	112% (inactive)
CCOC(=O)C1=C(C)NC(SC)=NC1c1ccccc1 (stereo unspecified)	83.7% (inactive)
O=C(NCc1cccnc1)c1cn(-c2ccccc2)nc1-c1cccs1	9.99% (active)
C=C(Cl)COC(=O)C1C2C=CC(C2)C1C(=O)O (stereo unspecified)	101% (inactive)

SMILES	viability
Cc1cc2c(c(=O)n1Cc1ccco1)C(c1ccccc1)C(C#N)=C(N)O2 (stereo unspecified)	70% (inactive)
Cc1sc2nc(SCC(N)=O)n(C)c(=O)c2c1C	84.1% (inactive)
Fc1ccccc1/C=C1\CCCC2=C1Nc1ncnn1C2c1ccccc1F (stereo unspecified)	1.53% (active)
CC1(C)CC(CC(=O)O)C(=O)O1 (stereo unspecified)	98% (inactive)
CCC1(CC)Cc2ccccc2-c2nc3ccccc3c(=O)n21	88.7% (inactive)
Cc1nc(NC(=O)C2CCCCC2)sc1C	91.5% (inactive)
COC(=O)c1cccc(N(C(=O)c2ccco2)C(C(=O)NC2CCCC2)c2ccco2)c1 (stereo unspecified)	32.4% (active)
CCCCN(CC)CCNC(=O)c1[nH]c(C)c(C(C)=O)c1C	101% (inactive)
COc1ccc(N2CCN(C(=O)CSc3ncnc4c3cnn4-c3ccc(OC)cc3)CC2)cc1	89.9% (inactive)
CCCCOc1ccc(CSC(=N)N)cc1[N+](=O)[O-]	5.08% (active)
Cc1ccc(OCC(O)CN2CCN(CC(O)COc3ccc(C)cc3Cl)CC2)c(Cl)c1 (stereo unspecified)	1.96% (active)
O=C(Nc1cc2ccccc2oc1=O)C1CCCCC1	98.1% (inactive)
CCOC(=O)N1CCN(C(=O)COc2ccc(Br)cc2)CC1	104% (inactive)
COc1ccc2c(c1)CCc1c(C(=O)N3CCc4ccccc4C3)noc1-2	94.9% (inactive)
Cc1nc(NCCN)c(C#N)c2c1COC(C)(C)C2	85% (inactive)
Cc1nc2cc(NC(=O)NCc3ccccc3)ccc2o1	95.1% (inactive)
Cc1nc(NNC(=O)c2ccccc2)cc(-c2ccccc2)n1	91.7% (inactive)
CC(=O)CCS(=O)(=O)c1ccc(C)c(C)c1	1.25% (active)
CC(=O)c1cccc(NC(=O)C2CCCN2S(=O)(=O)c2cccc3nsnc23)c1 (stereo unspecified)	88.1% (inactive)
Cc1ccnc(-n2sc3ccccc3c2=O)n1	1.54% (active)
CCOc1cccc(-c2nnc3sc(COc4ccc(OC)cc4)nn23)c1	51.3% (inactive)
COc1ccc(NC(=O)CSc2nc(NS(=O)(=O)c3ccc(C)cc3)cc(=O)[nH]2)cc1	109% (inactive)
C/C(=C\C(=O)c1cccnc1)Nc1ccc(C)c(C)c1	93.1% (inactive)
O=C(CN1CCN(S(=O)(=O)/C=C/c2ccccc2)CC1)NC(=O)NCc1ccco1	93.8% (inactive)
Cc1noc(/C=C/c2ccco2)c1S(=O)(=O)N1CCC(C(=O)N2CCc3ccccc32)CC1	81.4% (inactive)
COc1ccccc1Nc1nc(N)nc(CN(C)C2CCCCC2)n1	87.4% (inactive)

SMILES	viability
COc1ccc(OC)c(C(=O)c2ccc(C(=O)O)cc2)c1	99.1% (inactive)
COc1ccc(-n2ncc3c(N4CCc5ccccc54)ncnc32)cc1	43.4% (inactive)
CCN(CC)CC(=O)c1c[nH]c2ccc(OC)cc12	77.2% (inactive)
CC(C)OC(=O)CN1C(=O)c2ccccc2C1=O	98% (inactive)
CCOc1ccc(S(=O)(=O)Nc2ccc(S(=O)(=O)Nc3cc(OC)ccc3OC)cc2)cc1	74.9% (inactive)
CCN(CC)Cc1cc(C(C)=O)ccc1O	98.5% (inactive)
COc1ccc(-n2c(C)nc3c(cnn3-c3ccccc3)c2=O)cc1	19.6% (active)
CC1Cc2ccccc2N1C(=O)CSc1nnc(-c2ccc(S(=O)(=O)N3CCCCC3)cc2)o1 (stereo unspecified)	29.4% (active)
COC(=O)c1ccc(N(CC(=O)NC2CCCC2)C(=O)CNC(=O)c2ccco2)cc1	94.9% (inactive)
Cc1ccc(Nc2cc(=O)n(C3CCCCC3)c(=O)[nH]2)cc1C	9.54% (active)
CC(C)Cn1cnc2c1c(=O)n(CC(O)c1ccccc1)c(=O)n2CC(C)C (stereo unspecified)	28% (active)
COc1ccc(CNc2ccc3c(c2)CCC3)cc1OC	104% (inactive)
Cc1c(NC(=O)CSc2cccc3cccnc23)c(=O)n(-c2ccccc2)n1C	0.71% (active)
O=C(Nc1ccc(Cl)cn1)Nc1cccs1	98.4% (inactive)
CC(=O)Nc1ccc(S(=O)(=O)N2CCN(C(=O)c3ccccc3F)CC2)cc1	85.2% (inactive)
CC(=NCc1ccco1)c1c(C(F)(F)F)[nH]n(-c2nc3ccccc3s2)c1=O	63.2% (inactive)
Cn1c(=O)c2c(ncn2CC(=O)N2CCN(c3ccccc3)CC2)n(C)c1=O	105% (inactive)
Cc1ccc(C(CC(=O)O)Nc2nc(N3CCCCC3)nc(N3CCCCC3)n2)cc1 (stereo unspecified)	108% (inactive)
CC(C)C(OC(=O)c1cccs1)C(=O)NC1CCCCC1 (stereo unspecified)	101% (inactive)
CCc1c(O)cc2n(c1=O)-c1ccccc1C2(C)C	91.5% (inactive)
CCOCN(C(=O)Cn1c(C(C)O)nc2ccccc21)c1c(C)cccc1CC (stereo unspecified)	62.8% (inactive)
COc1ccc(-n2nnnc2SCc2nc(N)nc(N3CCOCC3)n2)cc1	94.2% (inactive)
COc1ccccc1C(c1nnnn1C(C)(C)C)N1CCN(Cc2ccccc2)CC1 (stereo unspecified)	85.2% (inactive)
O=C(OCC#CCSc1nnc(-c2ccncc2)o1)c1sc2ccccc2c1Cl	2.76% (active)
CCCc1[nH]nc2c1C(c1ccc(OC)c(Cn3nc(C)c(Br)c3C)c1)C(C#N)=C(N)O2 (stereo unspecified)	87.4% (inactive)
COc1ccc(C(C#N)Nc2ccccc2C)cc1 (stereo unspecified)	88.9% (inactive)

SMILES	viability
CCCCCCNCCn1cnc2c(N)ncnc21	105% (inactive)
c1nnc2c3c4c(sc3ncn12)CCC4	39% (active)
CCOC(=O)c1ccc(N2C(=O)CC(N(C)Cc3ccccc3)C2=O)cc1 (stereo unspecified)	93.7% (inactive)
COc1ccc(N2CCN(CCNC(=O)CCN3C(=O)COc4ccccc43)CC2)cc1	86.1% (inactive)
Cc1cc(C)c(NC(=O)CN2CCOCCOCCOCCOCC2)c(C)c1	97.2% (inactive)
N#CCSc1nc2ccccc2c(=O)n1-c1ccccc1	77% (inactive)
CCNC(=O)NC(=O)C(C)OC(=O)c1cc(S(=O)(=O)N2CCCCCC2)ccc1OC (stereo unspecified)	84.3% (inactive)
O=c1[nH][nH]c(C(F)(F)F)c1C=NCc1ccccc1Cl	81.2% (inactive)
O=C1CCCCC(=O)c2ccccc2N1	102% (inactive)
Cc1cccc(OCCCC(=O)Nc2ccc(S(=O)(=O)N3CCCC3)cc2)c1	89.2% (inactive)
COc1ccc(-c2oc(/N=C/N3CCCC3)c(C#N)c2-c2ccc(OC)cc2)cc1	99.1% (inactive)
COC(=O)CSc1nc2c(c(C3CC=CCC3)c1C#N)CCC2 (stereo unspecified)	65.3% (inactive)
CC[C@]1(O)CC2CN(CCc3c([nH]c4ccccc34)[C@@](C(=O)OC)(c3cc4c(cc3OC)N(C=O)[C@H]3[C@@](O)(C(=O)OC)[C@H](OC(C)=O)[C@]5(CC)C=CCN6CC[C@]43[C@@H]65)C2)C1 (stereo partly specified)	31.9% (active)
O=C1C(Cl)=C(N2CCOCC2)C(=O)N1c1ccccc1	86.6% (inactive)
CCOc1ccc(Cn2nnc(C(=O)NCc3ccccc3)c2N)cc1	90.5% (inactive)
Cc1ccc2nc(SC(C)C(=O)NCc3ccco3)[nH]c2c1 (stereo unspecified)	85.7% (inactive)
CCn1c(Cc2cccs2)nnc1SCC(=O)c1ccc(C)cc1	84.1% (inactive)
NNC(=O)C1CCCn2c1nc1sc3c(c1c2=O)CCCC3 (stereo unspecified)	91.5% (inactive)
COc1ccc(C)c(Cn2c(-c3nonc3N)nc3ccccc32)c1	21% (active)
COC(=O)C1=C(C)N=C2SC(C)C(=O)N2C1/C=C/c1ccccc1 (stereo unspecified)	85.8% (inactive)
Cc1ccc(OCC(=O)N/N=C\c2ccco2)c(C)c1	93.4% (inactive)
Cc1ccc(Cn2c(C)nc3c(c2=O)c2nc4ccccc4nc2n3Cc2ccco2)cc1	83.3% (inactive)
CC1CCC(N2CC(=O)N(Cc3ccc4c(c3)OCO4)C(c3ccc(F)cc3)C2=O)CC1 (stereo unspecified)	100% (inactive)
